Experimental findings from PubChem BioAssay (NCI) are described below.

About 79,000 compounds went through this panel and 15% of them were active in at least one assay; those are over-represented in the sample as a whole. Unmarked numbers belong to inactive results. Active and inactive are the calls of the source. Rule as the data show it: active = growth inhibition above about 70%; inactive = the rest.

Assay [1] can be described thus: NCI Yeast Anticancer Drug Screen. Data for the rad50 strain (AID 155).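 Also: 0% = growth of vehicle-only cultures of the same strain.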 The settings on record: S. cerevisiae rad50 strain growth inhibition; at 50.0 µM; active compounds read high. Summed up:
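Inhibition values express reduced yeast growth in compound-treated cultures relative to vehicle-treated controls.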

The nature of assay [2]: NCI Yeast Anticancer Drug Screen. Data for the mec2-1 strain (AID 157). The settings on record: S. cerevisiae mec2-1 strain, at 50.0 µM, active compounds read high. Summed up:
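Using mec2-1 yeast: add compound, measure growth, express inhibition versus vehicle-treated cultures.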

A short description of assay [3]: NCI Yeast Anticancer Drug Screen. Data for the sgs1 mgt1 strain (AID 161).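 Also: 0% = growth of cultures given vehicle only.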 The settings on record: S. cerevisiae sgs1 mgt1 strain, at 50.0 µM, active compounds read high. In short, it runs like this: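 This yeast growth screen uses a strain with defined DNA-repair lesions; compound-treated growth is compared with vehicle-treated growth.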
A short description of assay [4]: NCI Yeast Anticancer Drug Screen. Data for the cln2 rad14 strain (AID 165).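 Also: 0% = growth equal to vehicle treated cultures.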 The following applies: S. cerevisiae cln2 rad14 strain, at 50.0 µM, active compounds read high. In short, it runs like this: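 Yeast strain cln2 rad14, bearing defects in cell cycle control and DNA repair, serves as the test system; values reflect growth inhibition compared with vehicle.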
A short description of assay [5]: NCI Yeast Anticancer Drug Screen. Data for the bub3 strain (AID 167). The settings on record: S. cerevisiae bub3 mutant strain, at 50.0 µM, active compounds read high. In short, it runs like this:
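Steps: expose the mutant yeast strain to compound; grow alongside vehicle-treated cultures; measure growth; express inhibition against the vehicle cultures.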

Turning to `c1ccc(C2=C(c3ccccc3)CSSC2)cc1`, the growth inhibition in assay [1] was 46.4%; in assay [2], 34.6%; in assay [3], 79.8% (active); in assay [4], 46.6%; in assay [5], 41.7%.

With `Nc1ncnc2c1cnn2-c1ccc(Cl)cc1`, the growth inhibition was 42% in assay [1]; 9.15% in assay [2]; 62.6% in assay [3]; -7.2% in assay [4]; 23.8% in assay [5].

As for `CC(C)N1C(=O)NC(=O)C12CCN(Cc1ccccc1)CC2`, the growth inhibition in assay [1] was -1.5%; in assay [2], -1.65%; in assay [3], -5.9%; in assay [4] it was -1.7%; in assay [5], 11.6%.

For `NC1CC(=O)N(Cc2ccccc2)C1=O` (stereo not given), the growth inhibition in assay [1] is 5.75%; in assay [2], -7.9%; in assay [3], -9.8%; in assay [4], -11.6%; in assay [5], -0.25%.

As for `c1ccc(CC2CO2)cc1` (stereo not given), the growth inhibition in assay [1] is -2.7%; in assay [2] it was -17.8%; in assay [3], -1.4%; in assay [4], -15.2%; in assay [5] it was -0.2%.

In the case of `CC1=NN(C(=O)Nc2ccccc2)C(=O)C2CCC(=O)N12` (stereo not given), the growth inhibition is -6.3% in assay [1]; -4.55% in assay [2]; -3.55% in assay [3]; 3.85% in assay [4]; -1% in assay [5].

For `Nc1ccc([N+](=O)[O-])cc1C(=O)O`, the growth inhibition in assay [1] was 5.1%; in assay [2], 0.9%; in assay [3], -6.8%; in assay [4], -15.7%; in assay [5], 3.05%.

Regarding `CCOc1cc[n+](C)c2ccc(C)cc12`, the growth inhibition in assay [1] is 13.6%; in assay [2] it was 12.8%; in assay [3], 11.3%; in assay [4], 16.3%; in assay [5], 21.5%.

For `N#Cc1c2nc3ccccc3nc2n2ccc3ccccc3c12`, the growth inhibition in assay [1] was -50%; in assay [2], -61%; in assay [3], -83.3%; in assay [4], -13.1%; in assay [5], -42.5%.

With `O=P(O)(O)OP(=O)(O)OCC1OC(n2cnc3c(=S)nc[nH]c32)C(O)C1O` (stereo not given), the growth inhibition in assay [1] was -2.65%; in assay [2], 3.5%; in assay [3], -5%; in assay [4], -9.2%; in assay [5], 3.55%.

Turning to `CCCCCCCCCCCCC(Br)C(=O)OCC` (stereo not given), the growth inhibition in assay [1] is 7.55%; in assay [2], -7.6%; in assay [3], 16.1%; in assay [4], -5.2%; in assay [5], -6.6%.

As to `O=C1C/C(=C\c2cccc([N+](=O)[O-])c2)C(=O)N1`, the growth inhibition is 9.7% in assay [1]; 11.3% in assay [2]; -5.4% in assay [3]; -11.3% in assay [4]; -2.8% in assay [5].

On to `C(=C\c1nc2ncccn2n1)/c1ccccc1`, for which the growth inhibition was 16.4% in assay [1]; -2.75% in assay [2]; 6.55% in assay [3]; -20.9% in assay [4]; 4.6% in assay [5].

For `COc1cc(/C=C/c2ccc([N+](=O)[O-])cc2[N+](=O)[O-])ccc1O`, the growth inhibition in assay [1] is 24.3%; in assay [2], 8.5%; in assay [3], 28.6%; in assay [4], 19.1%; in assay [5], 9.25%.

Regarding `CC1=CC(C)(C)NC(=S)N1c1ccc(C)cc1S(=O)(=O)O`, the growth inhibition in assay [1] is 28.5%; in assay [2], -1.7%; in assay [3] it was -18%; in assay [4], -16.2%; in assay [5], 7.95%.

Turning to `c1ccc(CN2CCC(N3CCCC3)CC2)cc1`, the growth inhibition is -22.7% in assay [1]; -26.1% in assay [2]; -22% in assay [3]; 10.7% in assay [4]; -23.3% in assay [5].

On to `Cn1nnnc1/C(=C/c1ccccc1)C(=O)O`, for which the growth inhibition in assay [1] was 12.9%; in assay [2], -0.15%; in assay [3] it was 0.1%; in assay [4] it was -18.9%; in assay [5], 12.1%.

Regarding `O=[N+]([O-])c1ccc(C=Nc2ccccc2)cc1`, the growth inhibition was 41.1% in assay [1]; 24.1% in assay [2]; 30.9% in assay [3]; 11.9% in assay [4]; 1% in assay [5].

In the case of `Cc1c(C)c2ccc(OCC(O)COC(C)C)c(C)c2oc1=O` (stereo not given), the growth inhibition was -10.7% in assay [1]; -5.5% in assay [2]; -2.15% in assay [3]; -5.95% in assay [4]; -1.95% in assay [5].

Regarding `CN(C)CC(/C(Cc1ccccc1)=N\NC(=S)NN)c1ccccc1` (stereo not given), the growth inhibition is 23.1% in assay [1]; 9.55% in assay [2]; 38.2% in assay [3]; 21.4% in assay [4]; -3.25% in assay [5].

In the case of `N/C(=N\OC(=O)NC(Cl)=C(Cl)Cl)c1ccc(Cl)cc1`, the growth inhibition in assay [1] is -18.9%; in assay [2], -34.4%; in assay [3], 7.4%; in assay [4] it was 16.7%; in assay [5], -13.9%.

As for `CC(=O)OC1CCC(C(C)C)CC1` (stereo not given), the growth inhibition in assay [1] was 4.35%; in assay [2], -2.95%; in assay [3], -0.25%; in assay [4], -28.2%; in assay [5], 1.15%.

With `O=C1C(SCCO)=C(SCCO)C(=O)c2[nH]cnc21`, the growth inhibition in assay [1] was 13.8%; in assay [2], -10.4%; in assay [3] it was 6.5%; in assay [4], -0.85%; in assay [5] it was 6.8%.

Consider `COc1cc2ccccc2oc1=O`, for which the growth inhibition in assay [1] was 21.3%; in assay [2], 8.85%; in assay [3], 3.8%; in assay [4], 15.2%; in assay [5], 5.2%.
